Reference: ChEMBL document CHEMBL2218924, “A broad activity screen in support of a chemogenomic map for kinase signalling research and drug discovery” (Biochem J, 2013)

Legend:
[1] = molecular target: T1, Ephrin type-B receptor 1 (Homo sapiens) (UniProt P54762); conditions: at 10 µM
T1 sequence (whole entry): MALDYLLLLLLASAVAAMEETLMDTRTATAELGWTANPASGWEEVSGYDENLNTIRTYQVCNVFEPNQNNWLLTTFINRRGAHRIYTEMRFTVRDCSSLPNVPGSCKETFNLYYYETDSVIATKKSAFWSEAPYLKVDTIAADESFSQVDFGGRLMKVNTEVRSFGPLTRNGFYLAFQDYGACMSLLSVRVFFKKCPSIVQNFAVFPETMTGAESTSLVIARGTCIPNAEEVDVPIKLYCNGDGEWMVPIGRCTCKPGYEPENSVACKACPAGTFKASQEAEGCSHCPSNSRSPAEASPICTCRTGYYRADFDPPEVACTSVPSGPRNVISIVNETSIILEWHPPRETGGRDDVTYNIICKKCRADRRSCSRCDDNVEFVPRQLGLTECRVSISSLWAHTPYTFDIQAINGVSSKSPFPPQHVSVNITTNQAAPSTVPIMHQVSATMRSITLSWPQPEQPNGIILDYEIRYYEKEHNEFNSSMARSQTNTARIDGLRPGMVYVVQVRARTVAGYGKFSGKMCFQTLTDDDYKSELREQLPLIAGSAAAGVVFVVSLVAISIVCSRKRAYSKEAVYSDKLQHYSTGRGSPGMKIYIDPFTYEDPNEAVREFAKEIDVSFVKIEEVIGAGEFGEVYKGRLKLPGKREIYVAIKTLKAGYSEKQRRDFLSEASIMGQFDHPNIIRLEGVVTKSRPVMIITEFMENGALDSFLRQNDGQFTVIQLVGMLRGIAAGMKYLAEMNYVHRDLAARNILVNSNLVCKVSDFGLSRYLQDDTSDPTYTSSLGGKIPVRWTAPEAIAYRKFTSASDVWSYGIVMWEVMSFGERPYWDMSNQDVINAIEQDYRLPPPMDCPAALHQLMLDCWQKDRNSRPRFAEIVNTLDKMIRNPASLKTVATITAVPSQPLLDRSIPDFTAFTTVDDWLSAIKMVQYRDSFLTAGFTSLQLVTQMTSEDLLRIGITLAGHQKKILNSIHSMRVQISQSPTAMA

[2] = molecular target: T2, Ephrin type-B receptor 2 (Homo sapiens) (UniProt P29323); conditions: at 1 µM
T2 sequence (whole entry): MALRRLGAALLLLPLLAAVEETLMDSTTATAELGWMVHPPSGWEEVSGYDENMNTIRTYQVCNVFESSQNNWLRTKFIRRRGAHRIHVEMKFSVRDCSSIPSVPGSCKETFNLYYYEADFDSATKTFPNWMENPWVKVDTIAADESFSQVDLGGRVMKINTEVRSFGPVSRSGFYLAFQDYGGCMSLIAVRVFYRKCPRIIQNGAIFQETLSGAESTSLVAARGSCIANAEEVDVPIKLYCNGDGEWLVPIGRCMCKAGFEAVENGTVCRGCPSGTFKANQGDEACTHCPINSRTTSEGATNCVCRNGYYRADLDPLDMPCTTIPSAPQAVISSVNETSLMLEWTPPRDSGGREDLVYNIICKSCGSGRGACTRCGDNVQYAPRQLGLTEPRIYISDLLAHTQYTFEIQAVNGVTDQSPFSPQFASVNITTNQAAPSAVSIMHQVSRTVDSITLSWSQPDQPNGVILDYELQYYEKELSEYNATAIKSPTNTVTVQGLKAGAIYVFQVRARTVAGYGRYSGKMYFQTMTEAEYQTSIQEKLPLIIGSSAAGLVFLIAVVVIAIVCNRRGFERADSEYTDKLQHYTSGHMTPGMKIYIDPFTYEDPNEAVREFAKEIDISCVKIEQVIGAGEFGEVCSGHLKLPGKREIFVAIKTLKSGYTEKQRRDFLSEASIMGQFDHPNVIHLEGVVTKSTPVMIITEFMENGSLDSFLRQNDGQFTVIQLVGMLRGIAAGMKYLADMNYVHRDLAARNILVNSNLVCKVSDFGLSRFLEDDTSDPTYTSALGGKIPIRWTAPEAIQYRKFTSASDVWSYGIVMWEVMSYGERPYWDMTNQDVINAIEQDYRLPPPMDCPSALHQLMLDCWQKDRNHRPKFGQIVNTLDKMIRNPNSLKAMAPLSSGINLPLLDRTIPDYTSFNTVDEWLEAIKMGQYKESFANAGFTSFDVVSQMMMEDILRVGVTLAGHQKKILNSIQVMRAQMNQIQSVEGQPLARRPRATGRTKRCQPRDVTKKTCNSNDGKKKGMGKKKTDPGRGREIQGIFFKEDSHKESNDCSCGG

[3] = molecular target: T2, Ephrin type-B receptor 2 (Homo sapiens); conditions: at 10 µM
[4] = molecular target: T3, Ephrin type-B receptor 3 (Homo sapiens) (UniProt P54753); conditions: at 1 µM
T3 sequence (whole entry): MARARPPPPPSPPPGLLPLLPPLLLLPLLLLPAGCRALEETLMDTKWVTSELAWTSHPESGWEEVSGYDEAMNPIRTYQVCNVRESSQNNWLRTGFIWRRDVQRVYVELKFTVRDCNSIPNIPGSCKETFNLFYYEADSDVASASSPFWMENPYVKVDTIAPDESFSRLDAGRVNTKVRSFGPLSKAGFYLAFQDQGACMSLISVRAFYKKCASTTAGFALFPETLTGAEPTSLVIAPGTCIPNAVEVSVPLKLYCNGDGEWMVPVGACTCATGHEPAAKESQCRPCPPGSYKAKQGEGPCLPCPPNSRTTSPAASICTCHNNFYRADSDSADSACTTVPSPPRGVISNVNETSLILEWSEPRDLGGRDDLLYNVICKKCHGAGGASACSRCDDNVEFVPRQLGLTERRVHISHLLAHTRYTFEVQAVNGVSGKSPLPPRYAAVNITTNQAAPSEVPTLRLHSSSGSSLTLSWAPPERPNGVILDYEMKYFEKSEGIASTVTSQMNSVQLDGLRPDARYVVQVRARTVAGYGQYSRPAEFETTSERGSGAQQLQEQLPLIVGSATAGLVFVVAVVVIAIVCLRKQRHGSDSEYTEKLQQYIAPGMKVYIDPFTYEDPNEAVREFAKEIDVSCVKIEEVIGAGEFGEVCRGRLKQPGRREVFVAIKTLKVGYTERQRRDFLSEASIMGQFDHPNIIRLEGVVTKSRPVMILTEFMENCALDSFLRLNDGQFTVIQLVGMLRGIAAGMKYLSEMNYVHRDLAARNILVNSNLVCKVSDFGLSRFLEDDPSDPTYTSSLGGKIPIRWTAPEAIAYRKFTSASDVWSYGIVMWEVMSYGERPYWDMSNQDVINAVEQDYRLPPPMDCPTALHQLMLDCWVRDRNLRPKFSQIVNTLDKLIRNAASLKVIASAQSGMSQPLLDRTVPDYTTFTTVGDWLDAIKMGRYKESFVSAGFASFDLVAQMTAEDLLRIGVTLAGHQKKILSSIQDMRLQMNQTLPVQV

[5] = molecular target: T3, Ephrin type-B receptor 3 (Homo sapiens); conditions: at 10 µM
[6] = molecular target: T4, Ephrin type-B receptor 4 (Homo sapiens) (UniProt P54760); conditions: at 1 µM
T4 sequence (whole entry): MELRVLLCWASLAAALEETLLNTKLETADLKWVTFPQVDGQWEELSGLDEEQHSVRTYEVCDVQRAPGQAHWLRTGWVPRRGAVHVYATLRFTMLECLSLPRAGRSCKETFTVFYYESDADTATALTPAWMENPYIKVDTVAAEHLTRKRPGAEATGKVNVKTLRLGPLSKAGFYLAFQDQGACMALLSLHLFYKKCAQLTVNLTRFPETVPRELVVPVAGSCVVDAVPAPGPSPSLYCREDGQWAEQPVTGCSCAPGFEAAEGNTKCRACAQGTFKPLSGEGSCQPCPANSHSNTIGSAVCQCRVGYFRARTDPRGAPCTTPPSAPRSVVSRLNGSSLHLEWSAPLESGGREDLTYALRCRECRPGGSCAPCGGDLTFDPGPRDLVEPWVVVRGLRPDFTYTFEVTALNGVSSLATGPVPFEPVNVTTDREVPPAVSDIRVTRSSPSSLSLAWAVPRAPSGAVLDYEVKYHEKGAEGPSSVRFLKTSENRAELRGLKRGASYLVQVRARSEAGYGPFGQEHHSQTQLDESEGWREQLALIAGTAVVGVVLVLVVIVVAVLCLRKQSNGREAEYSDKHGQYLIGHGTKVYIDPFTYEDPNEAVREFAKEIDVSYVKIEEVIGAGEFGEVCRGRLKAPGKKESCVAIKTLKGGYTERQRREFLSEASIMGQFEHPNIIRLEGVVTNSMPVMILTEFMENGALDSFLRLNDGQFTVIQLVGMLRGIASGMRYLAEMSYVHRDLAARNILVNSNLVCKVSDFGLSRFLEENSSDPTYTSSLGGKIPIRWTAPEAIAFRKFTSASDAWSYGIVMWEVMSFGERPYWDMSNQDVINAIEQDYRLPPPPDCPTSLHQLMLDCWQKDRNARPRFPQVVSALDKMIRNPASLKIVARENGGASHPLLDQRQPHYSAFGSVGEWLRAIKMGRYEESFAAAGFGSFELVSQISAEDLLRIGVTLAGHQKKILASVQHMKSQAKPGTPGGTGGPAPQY

[7] = molecular target: T4, Ephrin type-B receptor 4 (Homo sapiens); conditions: at 10 µM
[8] = molecular target: Receptor tyrosine-protein kinase erbB-4 (Homo sapiens) (UniProt Q15303); conditions: at 1 µM
[9] = molecular target: Receptor tyrosine-protein kinase erbB-4 (Homo sapiens) (UniProt Q15303); conditions: at 10 µM
[10] = molecular target: Focal adhesion kinase 1 (Homo sapiens) (UniProt Q05397); conditions: at 1 µM
Sequence of Focal adhesion kinase 1 (Homo sapiens) (Q05397 2-1052 limits assumed): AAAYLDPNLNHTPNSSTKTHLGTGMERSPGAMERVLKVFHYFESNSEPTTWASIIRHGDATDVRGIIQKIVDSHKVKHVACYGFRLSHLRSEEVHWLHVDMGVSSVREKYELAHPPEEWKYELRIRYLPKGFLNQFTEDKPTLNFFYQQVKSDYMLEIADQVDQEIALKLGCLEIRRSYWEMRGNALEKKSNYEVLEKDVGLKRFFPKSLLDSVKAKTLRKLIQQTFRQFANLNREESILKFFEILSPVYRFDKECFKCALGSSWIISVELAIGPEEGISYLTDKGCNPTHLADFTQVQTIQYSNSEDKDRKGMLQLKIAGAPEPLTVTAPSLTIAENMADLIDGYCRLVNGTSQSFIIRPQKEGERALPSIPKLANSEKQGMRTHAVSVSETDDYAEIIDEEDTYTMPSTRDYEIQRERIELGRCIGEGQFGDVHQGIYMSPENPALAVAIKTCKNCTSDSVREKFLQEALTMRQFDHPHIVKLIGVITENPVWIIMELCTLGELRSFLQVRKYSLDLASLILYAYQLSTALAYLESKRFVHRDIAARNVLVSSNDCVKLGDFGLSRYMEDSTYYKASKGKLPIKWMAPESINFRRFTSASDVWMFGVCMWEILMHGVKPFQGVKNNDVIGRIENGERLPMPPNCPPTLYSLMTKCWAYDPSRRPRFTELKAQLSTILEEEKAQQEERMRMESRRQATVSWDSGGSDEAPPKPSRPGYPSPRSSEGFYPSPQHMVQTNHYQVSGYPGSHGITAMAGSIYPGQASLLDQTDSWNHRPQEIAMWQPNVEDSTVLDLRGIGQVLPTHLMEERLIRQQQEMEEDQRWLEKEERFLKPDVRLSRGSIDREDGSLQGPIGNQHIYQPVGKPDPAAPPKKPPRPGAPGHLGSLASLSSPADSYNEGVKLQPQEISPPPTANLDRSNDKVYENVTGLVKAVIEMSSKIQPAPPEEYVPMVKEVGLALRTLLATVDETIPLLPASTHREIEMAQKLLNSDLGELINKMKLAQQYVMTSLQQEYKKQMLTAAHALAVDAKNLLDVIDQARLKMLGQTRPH

Sequence of Receptor tyrosine-protein kinase erbB-4 (Homo sapiens) (Q15303 whole entry): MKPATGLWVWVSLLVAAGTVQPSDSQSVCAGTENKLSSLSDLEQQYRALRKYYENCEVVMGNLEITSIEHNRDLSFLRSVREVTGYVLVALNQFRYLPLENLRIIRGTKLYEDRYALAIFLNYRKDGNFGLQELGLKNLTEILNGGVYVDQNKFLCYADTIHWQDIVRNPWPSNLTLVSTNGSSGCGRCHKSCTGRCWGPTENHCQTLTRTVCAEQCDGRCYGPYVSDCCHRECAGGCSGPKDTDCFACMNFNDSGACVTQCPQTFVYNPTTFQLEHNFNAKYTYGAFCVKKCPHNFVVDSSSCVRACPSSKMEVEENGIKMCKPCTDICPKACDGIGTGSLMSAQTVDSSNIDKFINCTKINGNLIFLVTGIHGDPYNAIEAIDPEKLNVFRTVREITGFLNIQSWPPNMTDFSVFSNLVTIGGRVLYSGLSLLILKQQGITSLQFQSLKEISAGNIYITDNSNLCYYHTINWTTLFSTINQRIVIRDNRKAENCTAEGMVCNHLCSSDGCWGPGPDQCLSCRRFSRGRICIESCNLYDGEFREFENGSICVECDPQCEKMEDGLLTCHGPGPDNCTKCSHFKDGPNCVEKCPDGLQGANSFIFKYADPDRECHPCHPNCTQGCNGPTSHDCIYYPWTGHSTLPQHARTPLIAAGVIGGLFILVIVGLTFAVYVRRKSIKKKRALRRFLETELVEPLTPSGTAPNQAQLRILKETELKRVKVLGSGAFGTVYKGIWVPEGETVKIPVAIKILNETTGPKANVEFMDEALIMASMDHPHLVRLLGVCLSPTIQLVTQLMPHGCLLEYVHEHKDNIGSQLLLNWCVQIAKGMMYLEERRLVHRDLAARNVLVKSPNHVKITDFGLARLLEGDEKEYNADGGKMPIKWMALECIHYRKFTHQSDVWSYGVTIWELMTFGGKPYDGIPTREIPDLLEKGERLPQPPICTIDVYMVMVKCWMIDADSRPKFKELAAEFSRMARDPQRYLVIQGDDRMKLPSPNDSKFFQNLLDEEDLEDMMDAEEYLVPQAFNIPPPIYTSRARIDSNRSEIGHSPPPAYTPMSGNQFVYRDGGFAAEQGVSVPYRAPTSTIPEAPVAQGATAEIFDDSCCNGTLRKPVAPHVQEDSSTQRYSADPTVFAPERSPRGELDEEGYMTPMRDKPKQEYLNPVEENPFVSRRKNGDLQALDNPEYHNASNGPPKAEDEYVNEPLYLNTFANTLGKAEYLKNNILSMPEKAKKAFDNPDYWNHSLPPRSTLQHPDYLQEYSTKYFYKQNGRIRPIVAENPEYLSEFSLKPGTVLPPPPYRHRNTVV

Nc1ncnc2c1c(-c1ccc(Oc3ccccc3)cc1)cn2C1CCCC1
residual activity [1]: 70%
residual activity [2]: 108%
residual activity [3]: 101%
residual activity [4]: 104% (inactive)
residual activity [5]: 117%
residual activity [6]: 99%
residual activity [7]: 89%
residual activity [8]: 0%
residual activity [9]: -4%
residual activity [10]: 116%
